Active and inactive are the calls of the source. Calls follow the shape of the dose curve; as a rule, active = well fitted curve in the direction sought with a large enough effect; inconclusive = small, poorly fitted or top-dose-only effect, or effect the other way, or another doubt; inactive = no such curve, though single readings can be large or run the other way.
The compounds below were run against Pyruvate kinase PKLR (Homo sapiens) (UniProt P30613) (assay: Secondary Concentration-Response Assay for Activators of Human Liver Pyruvate Kinase: for Probe SAR). Conditions: purified hPK-L, ATP production, Kinase-Glo luminescence; series mostly up to 58.3 µM.
Source text: NIH Chemical Genomics Center [NCGC]
Matthew G. Vander Heiden, M.D., Ph.D. [Harvard Medical School, 77 Avenue Louis Pasteur, Boston, MA 02115]
Human pyruvate kinase liver (hPK-L) enzyme was supplied as a highly purified (>95% pure) preparation from Harvard Medical School and assayed for its ability to generate ATP from ADP using phosphoenolpyruvate (PEP) as a substrate. ATP generation was detected in a coupled reaction by luciferase-mediated luminescence, an ATP-dependent process. Pyruvate kinase substrates, PEP and ADP, were present in the assay at Km and approximately 10-fold below Km respectively. The enzyme was assayed at an intermediate level of activity to screen for both inhibitors and activators.
NCGC Assay Protocol Summary for L-isoform:
Three uL of substrate mix (at r.t.) in assay buffer (50 mM Imidazole pH7.2, 50 mM KCl, 7 mM MgCl2, 0.01% Tween 20, 0.05% BSA) was dispensed into white solid bottom 1,536 well microtiter plates so that the final concentrations of substrates in the assay were 0.1 mM ADP and 0.5 mM PEP. 23 nL of compound were delivered by a pin tool and 1 uL of enzyme mix (final concentration of 0.1 nM) in assay buffer (4 degree Celsius) was added. Plates were incubated at room temperature for 1 hour. Two uL of detection mix (Kinase-Glo, Promega; at 4 degree Celsius protected from light) was added and luminescence read by a ViewLux (Perkin Elmer) at 1 second exposure/plate. Data were normalized to the uninhibited (row 31). Additionally, a no enzyme and 5-fold enzyme control was dispensed in row 32, split equally between the two conditions.

Sequence of Pyruvate kinase PKLR (Homo sapiens) (P30613 whole entry, looked up): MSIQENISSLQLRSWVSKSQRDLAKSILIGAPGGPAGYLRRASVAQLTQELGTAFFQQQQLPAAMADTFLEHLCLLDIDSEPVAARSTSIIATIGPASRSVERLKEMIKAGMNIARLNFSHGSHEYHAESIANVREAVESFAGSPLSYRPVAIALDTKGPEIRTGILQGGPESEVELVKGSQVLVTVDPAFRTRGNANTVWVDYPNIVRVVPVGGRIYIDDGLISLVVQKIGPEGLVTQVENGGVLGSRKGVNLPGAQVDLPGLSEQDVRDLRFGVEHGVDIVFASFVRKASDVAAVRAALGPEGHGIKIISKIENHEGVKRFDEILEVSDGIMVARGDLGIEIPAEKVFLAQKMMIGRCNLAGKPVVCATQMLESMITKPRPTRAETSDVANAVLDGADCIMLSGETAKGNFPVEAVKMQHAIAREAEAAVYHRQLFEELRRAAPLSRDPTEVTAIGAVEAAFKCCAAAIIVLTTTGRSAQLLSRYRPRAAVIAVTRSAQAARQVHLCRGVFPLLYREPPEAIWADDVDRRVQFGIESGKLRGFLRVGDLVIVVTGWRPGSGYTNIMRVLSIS

SMILES	outcome
CCNc1cccc(S(=O)(=O)N2CCN(S(=O)(=O)c3ccc4c(c3)OCCO4)CC2)c1	inactive
Cc1ccc(-c2nc3ccc(Cl)cn3c2Nc2ccccc2)o1	inactive
Cc1ccc(NS(=O)(=O)c2cc3c(cc2/C=C/c2ccccc2)NC(=O)CO3)cc1C	inactive
Cc1ccc(Nc2c(-c3ccsc3)nc3cccc(C)n23)cc1	inactive
CC(=O)Nc1ccc(S(=O)(=O)Nc2ccc(C)c(C)c2)cc1	inactive
Cc1ccc(NS(=O)(=O)c2cc3c(cc2C)NC(=O)CO3)cc1C	inactive
Cc1ccc(Nc2c(-c3ccsc3)nc3c(C)cccn23)cc1	inactive
O=C1c2ccccc2C(=O)N1c1nccs1	inactive
O=S1(=O)N=C(Oc2cccc(Cl)c2)c2ccccc21	inactive
O=C1CCc2cc(S(=O)(=O)Nc3cccc(Br)c3)ccc2N1	inactive
O=C1CCc2cc(S(=O)(=O)Nc3ccccc3Cl)ccc2N1	inactive
COc1ccccc1NS(=O)(=O)c1ccc2c(c1)CCC(=O)N2	inactive
O=C1c2ccccc2C(=O)N1c1ccncc1	inactive
O=C1CCc2cc(S(=O)(=O)Nc3ccccn3)ccc2N1	inactive
Cc1c(Cl)cccc1NS(=O)(=O)c1cc2c(cc1F)NC(=O)CC2	inactive
COc1cccc(Cn2ncc3c4sc(S(C)=O)cc4n(C)c3c2=O)c1 (stereo not given)	inactive
Cc1ccc(NS(=O)(=O)c2ccc3c(c2)CCC(=O)N3)cc1C	inactive
Cc1ccc(NS(=O)(=O)c2ccc3c(c2)CCN(C(=O)C(F)(F)F)C3)cc1C	inactive
O=C1CCc2cc(S(=O)(=O)Nc3ccc(F)cc3)ccc2N1	inactive
Cc1ccc2nc(-c3ccc(C)o3)c(Nc3ccc4c(c3)OCO4)n2c1	inactive

SMILES	outcome
Cc1ccc(NS(=O)(=O)c2ccc3c(c2)N(C)C(=O)CO3)cc1C	inactive
O=S(=O)(c1ccc2c(c1)OCCO2)N1CCN(S(=O)(=O)c2c(F)cccc2F)CC1	inactive
Cc1ccc(Cl)cc1NS(=O)(=O)c1cc2c(cc1Cl)CCC(=O)N2	inactive
Cc1ccc(NS(=O)(=O)c2ccc3[nH]c(=O)[nH]c3c2)cc1C	inactive
CC(=O)Nc1cccc(S(=O)(=O)Nc2ccc(C)c(C)c2)c1	inactive
Cc1ccccc1OC1=NS(=O)(=O)c2ccccc21	inactive
CC(=O)N1c2ccc(S(=O)(=O)Nc3ccc(C)c(C)c3)cc2CC1C (stereo not given)	inactive
CN(C)c1cccc(S(=O)(=O)N2CCN(S(=O)(=O)c3ccc4c(c3)OCCO4)CC2)c1	inactive
O=C1CCc2cc(S(=O)(=O)Nc3ccc(Cl)c(Cl)c3)ccc2N1	inactive
Cc1ccc(NS(=O)(=O)c2ccc3c(c2)NC(=O)CO3)cc1C	inactive
O=C1CCc2cc(S(=O)(=O)Nc3cc(F)cc(Cl)c3)c(F)cc2N1	inactive
CC(=O)N1CCCc2cc(S(=O)(=O)Nc3ccc(C)c(C)c3)ccc21	inactive
O=C1CCc2cc(S(=O)(=O)Nc3ccc4ncccc4c3)ccc2N1	inactive
O=C1CCc2cc(S(=O)(=O)Nc3ccc4c(c3)OCCO4)ccc2N1	inactive
Cc1nc(-c2ccc(S(=O)(=O)Nc3ccc(C)c(C)c3)s2)cs1	inactive
O=C1c2ccccc2C(=O)N1c1cccc(=O)[nH]1	inactive
O=C1c2ccccc2C(=O)N1c1cccc2ccncc12	inactive
Cc1ccc(NS(=O)(=O)c2ccc3c(c2)CCC(=O)N3)cc1Cl	inactive
Cc1ccc(NS(=O)(=O)c2ccc(-c3ccccc3)cc2)cc1C	inactive
COc1cccc(N2C(=O)c3ccccc3C2=O)c1	inactive
